High-throughput results (PubChem)
ROMK mod: human ROMK K+ channel modulation, primary screen | P48048 | Tet-inducible ROMK, thallium flux fluorescence; actives lie on both sides | B-score at 10 µM | 130,000 tested, 2% active | AID 1918;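 active = signal ratio slope over the read window, or its plate-corrected B-score, at least 3 SD from the plate mean, either direction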;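 note: B-score of the F/F0 ratio slope over 7 to 12 s after thallium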
S1P3 antagonist: antagonists of human S1P3 receptor. Q99500. CHO S1P3 NFAT-BLA reporter, FRET fluorescence, antagonist mode. inhibition, % at 4.98 µM. 170,000 tested, 0.27% active. AID 485;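 active = inhibition above the plate cutoff, the mean inhibition of test wells on that plate plus 3 SD, cut at about 28% in these data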;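 note: cells challenged with S1P at its EC80 of 0.8 µM; blue over green emission ratio from cleaved BLA substrate after 4 h stimulation; 0% = S1P-stimulated wells and 100% = unstimulated DMSO-only wells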
RAM inhibit: blocks the yeast RAM network | S. cerevisiae dse1pr::URA3 reporter, 5-FOA growth OD615, 2 d; analog-sensitive cbk1-as2 kinase mutant strain | inhibition, % at 50 µM | 190,000 tested, 1.8% active;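 active = inhibition above a set limit, 3 SD over mean compound inhibition, cut at about 8.4% in these data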;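 note: 0% = DMSO-only wells with no growth and 100% = 10 µM 1-NA-PP1 full growth; inhibition rescues growth on 5-FOA so higher OD means more RAM inhibition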
KCC2 mod: KCC2 (human) Cl- transport modulation; Q9H2X9; KCC2 cells, thallium flux FluoZin-2 fluorescence; B-score of Tl+ flux slope (higher = more flux/activation; lower = inhibition) at 10 µM; 190,000 tested, 2.2% active; AID 1456;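 active = thallium flux slope and its plate-corrected score both differing from the plate sample mean at a set confidence after two filtering rounds, in either direction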;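 note: slope of fluorescence scaled to starting intensity during 10 to 20 s after thallium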
Target sequence (Q9H2X9 whole entry, looked up): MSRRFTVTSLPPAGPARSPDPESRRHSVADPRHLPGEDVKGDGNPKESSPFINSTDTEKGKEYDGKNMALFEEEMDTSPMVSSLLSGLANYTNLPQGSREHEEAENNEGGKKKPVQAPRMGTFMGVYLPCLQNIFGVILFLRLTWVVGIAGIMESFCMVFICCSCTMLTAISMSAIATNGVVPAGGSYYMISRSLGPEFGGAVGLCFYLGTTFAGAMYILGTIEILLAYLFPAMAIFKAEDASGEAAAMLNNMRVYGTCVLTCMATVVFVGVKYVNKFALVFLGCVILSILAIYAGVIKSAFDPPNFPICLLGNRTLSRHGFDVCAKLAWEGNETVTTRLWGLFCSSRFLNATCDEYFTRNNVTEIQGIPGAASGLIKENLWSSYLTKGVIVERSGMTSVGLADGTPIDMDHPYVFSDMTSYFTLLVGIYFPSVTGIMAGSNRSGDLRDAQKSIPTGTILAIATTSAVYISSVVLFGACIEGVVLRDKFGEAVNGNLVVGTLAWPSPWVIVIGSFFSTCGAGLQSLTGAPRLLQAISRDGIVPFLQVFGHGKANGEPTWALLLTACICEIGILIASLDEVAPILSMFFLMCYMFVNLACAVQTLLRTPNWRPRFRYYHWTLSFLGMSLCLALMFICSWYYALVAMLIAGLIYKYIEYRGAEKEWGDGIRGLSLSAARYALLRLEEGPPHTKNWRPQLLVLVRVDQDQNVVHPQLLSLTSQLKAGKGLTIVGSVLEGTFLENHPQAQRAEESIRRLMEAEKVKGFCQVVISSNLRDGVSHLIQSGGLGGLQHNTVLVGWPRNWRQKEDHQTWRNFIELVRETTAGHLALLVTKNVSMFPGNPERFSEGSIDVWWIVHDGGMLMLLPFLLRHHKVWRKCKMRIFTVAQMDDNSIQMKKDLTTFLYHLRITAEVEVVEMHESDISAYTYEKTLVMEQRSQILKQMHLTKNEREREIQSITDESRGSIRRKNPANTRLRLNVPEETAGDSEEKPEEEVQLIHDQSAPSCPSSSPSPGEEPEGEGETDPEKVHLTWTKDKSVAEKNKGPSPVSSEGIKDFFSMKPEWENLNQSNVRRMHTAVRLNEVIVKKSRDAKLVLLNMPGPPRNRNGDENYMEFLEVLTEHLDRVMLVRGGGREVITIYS
S1P4 antag: human S1P4 receptor antagonism; AID 1510; inhibition, % at 4.98 µM; S1P4-expressing cells, antagonist mode, reporter read-out; 220,000 tested, 0.26% active; O95977; in the data active = inhibition above about 29%;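 note: 0% = wells stimulated with agonist and 100% = vehicle wells without agonist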
S1P4 agonist: activates the human S1P4 receptor; O95977; S1P4-expressing cell line, agonist reporter assay; activation, % at 4.98 µM; 220,000 tested, 0.35% active; in the data active = activation above about 11%;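 note: 0% = DMSO vehicle and 100% = reference agonist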
KCC2 sec1: confirmation of human KCC2 transport modulators; shares compounds with KCC2 mod; HEK293-KCC2, thallium flux, FluoZin2 fluorescence; active compounds read high; normalised thallium flux (F/F0 slope) at 10 µM; 3,700 tested, 15% active; AID 1713;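 active = thallium flux slope above the same plate's solvent-only control mean plus 3 SD; inconclusive = the two replicate wells disagree; inactive = no significant difference from solvent-only control wells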
KCC2 bumet counter: bumetanide-insensitive thallium flux in KCC2 cells with ouabain, counter-screen; 3,700 tested, 49% active; normalized thallium flux at 10 µM; HEK293-KCC2 + bumetanide/ouabain, thallium flux FluoZin2; active compounds read high; shares compounds with KCC2 mod;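 active = thallium entry rate above the same plate's blocked-transporter control wells by more than 3 SD; inconclusive = the two repeat wells disagree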;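 note: raw slope of fluorescence over initial fluorescence between 10 and 20 s after thallium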
KCC2 sec2: confirmation of human KCC2 transport modulators; normalized thallium flux at 10 µM; shares compounds with KCC2 mod; 3,700 tested, 23% active; HEK293-KCC2, thallium flux FluoZin2 fluorescence; actives lie on both sides; F/F0 rise rate, 10–20 s post-thallium;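 active = thallium flux slope more than 3 SD above or below the plate's solvent-only control mean, mostly below; inconclusive = the two repeat wells disagreed; inactive = no significant shift from solvent-only controls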;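 note: raw slope with 0.1% DMSO as baseline and bumetanide as block control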
HEK293 Tl flux: parental HEK flux effect, counter-screen; 3,700 tested, 46% active; HEK293 parental cells, thallium flux FluoZin2, ouabain; baseline-ratio fluorescence slope, 10–20 s after thallium; thallium flux rate (normalised fluorescence) at 10 µM; AID 1716; shares compounds with KCC2 mod;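 active = thallium flux rate significantly above the same plate's solvent-only control wells, beyond their mean plus 3 SD; inconclusive = the two replicate wells gave conflicting results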
KCC2 retest ouab: KCC2 (human) modulation, ouabain retest. AID 1717. raw Tl+ flux slope (below DMSO = inhibition, above = activation) at 10 µM. shares compounds with KCC2 mod. 3,700 tested, 48% active. HEK293-KCC2, thallium flux FluoZin2 fluorescence; bidirectional: low = inhibitor, high = activator;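 active = thallium flux slope beyond 3 SD from same-plate DMSO control mean in most replicates, usually higher, sometimes lower; inconclusive = repeat tests gave conflicting results; inactive = no significant difference from controls in most replicates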;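 note: slope of initial-normalized fluorescence between seconds 10 and 20 after thallium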
HEK counter2: counter-screen for KCC2 modulators: effect in parental HEK293 cells. shares compounds with KCC2 mod. thallium flux FluoZin-2 fluorescence slope. thallium flux slope at 10 µM. 3,700 tested, 33% active;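 active = thallium flux slope above the same plate's solvent-control mean plus 3 SD in both duplicate wells; inconclusive = duplicate wells that disagreed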;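 note: run without ouabain in cells lacking the KCC2 cotransporter; slope of fluorescence scaled to its starting value between 10 and 20 s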
* = called active by the depositor; ? = inconclusive; . = no result shown. In the library only some 5.1% were active in any assay of this set; here they are far more common.

SMILES	ROMK mod	S1P3 antagonist	RAM inhibit	KCC2 mod	S1P4 antag	S1P4 agonist	KCC2 sec1	KCC2 bumet counter	KCC2 sec2	HEK293 Tl flux	KCC2 retest ouab	HEK counter2
C=CCn1c(=S)[nH]c2sccc2c1=O	-0.49	-1	0	7.8*	1	0	0.0068	0.015*	0.036	0.017*	?	0.019*
CC(C)N(CCc1ccncc1)C(=S)Nc1cccc(Cl)c1	-0.99	-6	-1	0.84	-5	0	.	.	.	.	.	.
CC1=NN(C(=O)c2csc(C(C)C)c2)C(O)(C(F)(F)F)C1 (stereo unspecified)	.	6	0	0.73	-6	1	.	.	.	.	.	.
Cc1ccc(C(=O)NC(=S)Nc2ccccc2N2CCCC2)cc1[N+](=O)[O-]	0.086	3	4	5.5*	-9	2	0.0076	0.042*	0.033	0.018*	0.04*	0.012*
Cc1c(/C=N/NC(=O)c2ccccc2O)c2ccccn2c1C(=O)c1ccc(F)cc1	-0.63	8	5	-3.8*	-11	-1	0.018	?	0.03	0.0073	0.014	0.01
OC(CNCc1ccccc1)COCc1ccc(Cl)cc1 (stereo unspecified)	-1.9	2	2	1.1	6	2	.	.	.	.	.	.
COc1ccc(NC(=S)NNC(=O)c2ccccc2OC(F)F)cc1	0.83	.	2	0.04	3	1	.	.	.	.	.	.
Cc1ccc2[nH]c(SCC(=O)N3CCOCC3)nc2c1C	-0.37	.	0	.	1	1	0.0082	0.0053	0.036	0.0035	0.021	0.011
Oc1c(Cl)cc(Cl)cc1/C=N/NC(=S)NC1CC2C=CC1C2 (stereo unspecified)	.	6	.	9.2*	24	4	0.0083	0.017*	0.028	0.011*	?	0.0097
CCCCOc1ccc(CC2CCC(=O)NC2=O)cc1 (stereo unspecified)	-0.22	0	0	0.94	-9	0	.	.	.	.	.	.
O=C(NC(=S)N1CCN(C/C=C/c2ccccc2)CC1)c1c(F)cccc1F	-0.39	-2	2	6.8*	-12	1	0.018*	0.042*	0.03	0.015*	?	?
CCN(CC)S(=O)(=O)c1ccc(C(=O)Oc2cc(C)[nH]c(=O)c2[N+](=O)[O-])cc1	-0.054	2	1	1.2	-11	0	.	.	.	.	.	.
CC(=O)Nc1nnc(-c2ccco2)o1	0.46	6	1	0.08	-2	-2	.	.	.	.	.	.
O=C(CSc1nc2ccccc2c(=O)n1-c1ccc(SC(F)F)cc1)Nc1ccc(N2CCOCC2)cc1	-1.2	-7	3	4.5*	-12	2	0.0096	0.014*	0.03	0.01*	0.024	0.011*
CC1CCCCN1C(=O)CCS(=O)(=O)c1cccc2nonc12 (stereo unspecified)	0.23	-2	1	.	-1	0	.	.	.	.	.	.
Cc1ccc(C(=O)NC(=S)NCC2CCCO2)cc1Br (stereo unspecified)	-1.6	1	-1	12*	-14	2	0.01	0.022*	0.034	0.028*	0.028*	0.012
COC(=O)c1ccc2c(=O)n(-c3ccccc3F)c(=S)[nH]c2c1	-0.41	-8	3	5.6*	-25	0	0.016	0.018*	0.032	0.012*	0.022*	0.013*
CN(Cc1cc2ccccc2[nH]c1=O)C(=O)c1cccs1	.	-9	1	0.26	-6	0	.	.	.	.	.	.
O=C(c1cccc(C(F)(F)F)c1)c1c[nH]c(C(=O)NCCCN2CCOCC2)c1	-0.46	5	2	0.14	-21	-1	.	.	.	.	.	.
CC(=O)NS(=O)(=O)c1ccc(NS(=O)(=O)c2ccccc2[N+](=O)[O-])cc1	.	-5	.	0.23	5	-2	.	.	.	.	.	.
CS/C(=C\[N+](=O)[O-])Nc1ccc(OC(F)(F)F)cc1	-0.35	-19	0	-4.2*	-3	0	0.0076	?	0.025*	?	0.014*	0.012
COc1ccc(OC)c(-c2cc(C(=O)Nc3cccc(Cl)c3)no2)c1	.	3	2	0.81	-12	0	.	.	.	.	.	.
CC(=O)N1CCCc2cc(S(=O)(=O)CCC(=O)N3CCN(c4cccc(C)c4)C(C)C3)ccc21 (stereo unspecified)	.	-12	1	-3.6*	-12	-2	0.0076	0.0049	0.026	0.0073	0.018	0.01
CCCCn1c(SCC(=O)Nc2ccc3c(c2)CCC3)nc2ccccc2c1=O	.	-14	3	9*	-15	0	0.0061	0.014*	0.036	0.017*	?	0.02*
COc1ccc(-n2c(-c3ccc(Cl)cc3)c[n+]3c2CCc2ccccc2-3)cc1	-2.6	-7	1	-0.64	-1	-1	.	.	.	.	.	.
SMILES	ROMK mod	S1P3 antagonist	RAM inhibit	KCC2 mod	S1P4 antag	S1P4 agonist	KCC2 sec1	KCC2 bumet counter	KCC2 sec2	HEK293 Tl flux	KCC2 retest ouab	HEK counter2
COc1ccc(/C=C(\NC(=O)c2ccccc2)C(=O)NCCC(=O)O)cc1	0.82	-11	3	.	-8	-1	.	.	.	.	.	.
O=C(CSc1nnc(SCc2cccc3ccccc23)s1)N/N=C/c1c[nH]c2ccccc12	.	-7	4	-3.9*	6	1	0.0057*	0.014*	0.024*	0.0089*	0.024*	?
O=C(CSc1nc2ccccc2n1CCc1ccccc1)NC1CCS(=O)(=O)C1 (stereo unspecified)	.	.	-1	7.2*	5	-3	0.01	0.021*	0.031	0.011*	0.028*	0.011*
O=C1CC(N(O)C2CC(=O)N(Cc3ccccc3)C2=O)C(=O)N1Cc1ccccc1 (stereo unspecified)	-2.4	.	1	.	-5	1	0.0051	0.0049	0.026*	0.0073	?	0.011
S=c1[nH]nc(Cc2c[nH]c3ccccc23)o1	.	-14	.	-5.5*	-2	0	0.0083	0.0057	0.023*	0.0068	0.011*	0.0094
Cc1cc(NC(=O)c2ccc(S(=O)(=O)N3CCCC3)cc2)nc2c1c(=O)oc1ccccc12	-0.35	.	2	.	-13	-3	0.0092	0.007	0.03	0.0079	0.019	?
COc1ccc(C(=O)NCC(=O)NCC(=O)OCC(=O)C(C)(C)C)cc1	0.032	-1	0	1.6	-15	3	.	.	.	.	.	.
NC(=S)N=Nc1c(O)n(CCCl)c2ccccc12	0.81	-9	3	13*	4	2	0.024*	0.031*	?	0.018*	0.027*	0.019*
